In all, about 280,000 compounds went through this assay and about 1,700 (0.61%) were called active. Cut-off read from the data, not from the text of the source: active = inhibition mostly above about 24% (no sharp cut-off); inactive = mostly below about 32%. The entries come from a sample that favours actives as a whole.
Assay: NALP1 inflammasome inhibitors in reconstituted yeast, colorimetric, S. cerevisiae, triplicate retest (AID 2071)
Conditions: S. cerevisiae NALP1/ASC/caspase-1 growth, X-gal OD620, 72 h, stronger effect = higher value

SMILES: CC(=O)c1ccc(NC(=O)c2cc(-c3cccs3)on2)cc1
- inhibition (at 10 µM unless noted): 27.2% (inactive)

SMILES: CN(C)CCCN(C(=O)c1ccc(S(=O)(=O)N2CCCCCC2)cc1)c1nc2ccc(Br)cc2s1
- inhibition (at 10 µM unless noted): 40.2% (active)

SMILES: CCN(CC)CCN(C(=O)c1ccc(S(=O)(=O)N2CCOCC2)cc1)c1nc2cc3c(cc2s1)OCCO3
- inhibition (at 10 µM unless noted): 6.8% (inactive)

SMILES: CN(C)CCCN(C(=O)c1ccc(S(=O)(=O)N2CCCc3ccccc32)cc1)c1nc2ccc(F)cc2s1
- inhibition (at 10 µM unless noted): 33.1% (inactive)

SMILES: O=C(N/N=C/c1ccccc1O)C1CCCC1
- inhibition (at 10 µM unless noted): -5.6% (inactive)

SMILES: COc1ccc(N(C)S(=O)(=O)c2ccc3c(c2)CC(C)N3C(=O)C2CC2)c(OC)c1 (stereo not given)
- inhibition (at 10 µM unless noted): 10.4% (inactive)

SMILES: O=C(Nc1ccnc(-c2ccncc2)n1)c1cccs1
- inhibition (at 10 µM unless noted): 37.8% (active)

SMILES: O=C(Nc1ccc(NC(=O)c2cccs2)cn1)c1ccco1
- inhibition (at 10 µM unless noted): -12.5% (inactive)

SMILES: O=C(Nc1ccccc1)c1ccc(NC(=O)c2cccs2)cc1
- inhibition (at 10 µM unless noted): 1.7% (inactive)

SMILES: CN1CCN(NC(=O)Nc2ccc(Br)cc2)CC1
- inhibition (at 10 µM unless noted): 9.6% (inactive)

SMILES: CN1C(CC(=O)Nc2ccc(Br)cc2)c2ccccc2CC1(C)C (stereo not given)
- inhibition (at 10 µM unless noted): 34.1% (active)

SMILES: COCC(=O)Nc1ccc(Br)cc1
- inhibition (at 10 µM unless noted): -1.1% (inactive)

SMILES: CC(C)Sc1ncnc2c1cnn2-c1ccccc1
- inhibition (at 10 µM unless noted): 13.3% (inactive)

SMILES: Cc1nonc1NC(=O)c1oc2ccccc2c1C
- inhibition (at 10 µM unless noted): 15.3% (inactive)

SMILES: Cc1cccc(N2C(=O)CC(SC(N)=Nc3ccccc3)C2=O)c1 (stereo not given)
- inhibition (at 10 µM unless noted): 3% (inactive)

SMILES: COC(=O)c1cc(C(=O)OC)cc(N2C(=O)CC(N3CCN(c4ccccc4)CC3)C2=O)c1 (stereo not given)
- inhibition (at 10 µM unless noted): 9.3% (inactive)

SMILES: COC(=O)c1ccccc1SC1CC(=O)N(c2cccc(C)c2)C1=O (stereo not given)
- inhibition (at 10 µM): 74.7% (active)
- inhibition (triplicate retest, at 20 µM): 89.6%

SMILES: CC(=O)c1ccc(N2Cc3ccccc3C2)cc1
- inhibition (at 10 µM unless noted): 23% (inactive)

SMILES: COC(=O)c1ccc(NC(=O)CSc2nncn2-c2cccnc2)cc1
- inhibition (at 10 µM unless noted): 12.6% (inactive)

SMILES: COc1ccc(/C=C2\SC(=S)N(CCCC(=O)NC3CCCC3)C2=O)cc1OC
- inhibition (at 10 µM unless noted): 12.9% (inactive)

SMILES: CN(C)/C=C/C(=O)c1ccccc1F
- inhibition (at 10 µM unless noted): 27.1% (inactive)

SMILES: Cc1ccc(SCC(=O)c2sc(-c3ccccc3)nc2C)cc1
- inhibition (at 10 µM unless noted): 30.2% (inactive)

SMILES: Cc1nc(-c2ccccc2)sc1C(=O)/C=C/N(C)C
- inhibition (at 10 µM unless noted): 32.3% (active)

SMILES: CCCc1cc(=O)oc2c(C)c(OCC(=O)Nc3ccccn3)ccc12
- inhibition (at 10 µM unless noted): 16.1% (inactive)

SMILES: COc1cc(/C=C/C(=O)N2CCc3ccccc3C2)cc(OC)c1OC
- inhibition (at 10 µM unless noted): 10.3% (inactive)

SMILES: COc1ccc(OC)c(C(=O)NC(CC(N)=O)c2ccc(N3CCC(N4CCCCC4)CC3)c([N+](=O)[O-])c2)c1 (stereo not given)
- inhibition (at 10 µM unless noted): 11.6% (inactive)

SMILES: Cc1ccc(C)c(S(=O)(=O)n2cnc3ccccc32)c1
- inhibition (at 10 µM unless noted): 1.1% (inactive)

SMILES: Cc1ccc(S(=O)(=O)n2cnc3ccccc32)c(C)c1
- inhibition (at 10 µM unless noted): 40.9% (active)

SMILES: COc1ccc(S(=O)(=O)n2cnc3ccccc32)c(C)c1
- inhibition (at 10 µM unless noted): 2.2% (inactive)

SMILES: CC1CN(C(=O)c2cc(COc3c(F)cccc3F)on2)CCN1C (stereo not given)
- inhibition (at 10 µM unless noted): -3.5% (inactive)

SMILES: Cc1ccc(CNC(=O)CCS(=O)(=O)c2ccc3c(c2)CC(C)N3C(=O)C2CC2)o1 (stereo not given)
- inhibition (at 10 µM unless noted): 20.6% (inactive)

SMILES: O=C(NCC1CCCO1)/C(=C/c1ccc(Cl)cc1)NC(=O)c1ccccc1 (stereo not given)
- inhibition (at 10 µM unless noted): 22.3% (inactive)

SMILES: O=C(NC(=O)c1ccccc1)NC(=O)c1ccccc1
- inhibition (at 10 µM unless noted): -6% (inactive)

SMILES: N#C/C(=C/c1ccc(Cl)cc1)NC(=O)c1ccccc1
- inhibition (at 10 µM unless noted): 43.3% (active)

SMILES: O=C(Nc1ccccc1Cl)NC1(C(=O)N2CCOCC2)CCCCC1
- inhibition (at 10 µM unless noted): 7.4% (inactive)

SMILES: CC1CCC2(CC1)NC(=O)N(CC(=O)c1ccc3c(c1)OCO3)C2=O (stereo not given)
- inhibition (at 10 µM unless noted): 9% (inactive)

SMILES: Cc1occc1C(=O)N/N=C/c1ccc(-c2cccc([N+](=O)[O-])c2)o1
- inhibition (at 10 µM unless noted): 11.5% (inactive)

SMILES: CC[C@H]1OC(=O)[C@H](C)[C@@H](O[C@H]2C[C@@](C)(OC)[C@@H](O)[C@H](C)O2)[C@H](C)[C@@H](O[C@@H]2O[C@H](C)C[C@H](N(C)C)[C@H]2O)[C@](C)(O)C[C@@H](C)[C@@H]2N[C@@H](COCCOC)O[C@H]([C@H]2C)[C@]1(C)O
- inhibition (at 10 µM unless noted): 75.2% (active)

SMILES: CCn1c(SCc2cccc(C(=O)O)c2)nnc1-c1ccc(Cl)cc1
- inhibition (at 10 µM unless noted): 7.1% (inactive)

SMILES: CCN1CCN(CCNC(=O)c2ccc(/C=C3/Sc4ccccc4N(Cc4cccc(C)c4)C3=O)cc2)CC1
- inhibition (at 10 µM unless noted): 12.2% (inactive)

SMILES: CCN1/C(=C/c2ccc3ccc(C)cc3[n+]2CC)Sc2ccccc21
- inhibition (at 10 µM): 87.1% (active)
- inhibition (triplicate retest, at 20 µM): 107%

SMILES: CCN1/C(=C/C(=S)Nc2ccccc2)Sc2ccccc21
- inhibition (at 10 µM unless noted): 27.1% (inactive)

SMILES: CCN1/C(=C\c2ccc3ccccc3[n+]2CC)Sc2cc(C)ccc21
- inhibition (at 10 µM): 77.1% (active)
- inhibition (triplicate retest, at 20 µM): 81.9%

SMILES: CCCN1CCn2c3c(c4cc(Br)ccc42)CCCC31 (stereo not given)
- inhibition (at 10 µM unless noted): 15.4% (inactive)

SMILES: CCN(C(=O)CN1C(=O)/C(=C/c2ccc(F)cc2)SC1=S)C1CCS(=O)(=O)C1 (stereo not given)
- inhibition (at 10 µM unless noted): 4.8% (inactive)

SMILES: COc1ccc(C(=O)N2CCCCC2C(=O)Nc2ccc(-n3nc(C)cc3C)cc2)o1 (stereo not given)
- inhibition (at 10 µM unless noted): 8.7% (inactive)

SMILES: Cc1snc(SCc2c(F)cccc2Cl)c1C#N
- inhibition (at 10 µM unless noted): 6.1% (inactive)

SMILES: CCC(=C/c1sc2ccc3ccccc3c2[n+]1C)/C=C1\Sc2ccc3ccccc3c2N1C
- inhibition (at 10 µM unless noted): 42.3% (active)

SMILES: COc1ccc(/C=N/Nc2ccccc2C(=O)O)cc1
- inhibition (at 10 µM unless noted): 10.9% (inactive)

SMILES: CCNC(=O)Nc1ccc(S(=O)(=O)Nc2cnc(C)nc2C)cc1
- inhibition (at 10 µM unless noted): 18.5% (inactive)

SMILES: CCOc1ccccc1/C=N/Nc1nc2ccccc2o1
- inhibition (at 10 µM unless noted): 14.3% (inactive)

SMILES: COc1ccccc1CCNC(=O)C1CCN(C(=O)/C=C/c2ccccc2)CC1
- inhibition (at 10 µM unless noted): 16.7% (inactive)
